# Reference: PubChem BioAssay AID2778 (National Center for Advancing Translational Sciences (NCATS), 2010)
# Records with an inconclusive call do not appear. Calls of active or inactive are those of the source. Calls come from the whole dose curve; as a rule, active = well fitted inhibition curve with a large enough effect; inconclusive = small, poorly fitted or top-dose-only effect, or effect the other way; inactive = flat fitted curve, though single readings scatter.
# Target: Menin (Homo sapiens) (UniProt O00255)
# Sequence (O00255 whole entry, looked up): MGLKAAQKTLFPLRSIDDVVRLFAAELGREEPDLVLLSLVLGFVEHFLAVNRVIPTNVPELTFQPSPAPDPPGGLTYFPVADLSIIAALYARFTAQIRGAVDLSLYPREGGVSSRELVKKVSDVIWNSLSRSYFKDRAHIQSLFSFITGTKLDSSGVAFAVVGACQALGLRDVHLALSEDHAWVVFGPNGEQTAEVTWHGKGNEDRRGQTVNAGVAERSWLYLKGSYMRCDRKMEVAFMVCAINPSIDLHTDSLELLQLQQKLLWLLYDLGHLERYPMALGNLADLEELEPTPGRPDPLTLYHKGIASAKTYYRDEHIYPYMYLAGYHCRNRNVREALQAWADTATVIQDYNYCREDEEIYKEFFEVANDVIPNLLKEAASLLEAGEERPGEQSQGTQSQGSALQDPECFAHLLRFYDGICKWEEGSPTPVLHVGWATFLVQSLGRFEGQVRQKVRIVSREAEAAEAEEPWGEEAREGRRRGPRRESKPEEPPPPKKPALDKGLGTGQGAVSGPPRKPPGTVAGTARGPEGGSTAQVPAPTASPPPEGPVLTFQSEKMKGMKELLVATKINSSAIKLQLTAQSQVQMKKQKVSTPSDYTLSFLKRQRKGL
# Assay: Confirmation of Inhibitors Targeting the Menin-MLL Interaction in MLL Related Leukemias: Confirmation in an HTRF (commercial TR-FRET) Assay using His-tagged menin and biotin-labeled MLL peptide
# Conditions: His-menin / biotin-MLL peptide binding; series mostly up to 126 µM; activity change, negative = inhibition: at the top concentration
# From the text: qHTS Assay for Inhibitors Targeting the Menin-MLL Interaction in MLL Related Leukemias
# NIH Chemical Genomics Center [NCGC]
# NIH Molecular Libraries Probe Centers Network [MLPCN]
# Assay Submitter (PI): Jolanta Grembecka, Tomasz Cierpicki, University of Virginia
# Translocations of the MLL (Mixed Lineage Leukemia) gene are frequently found in human leukemias affecting both children and adults. Fusion of MLL to one of more than 60 genes results in generation of oncogenic proteins upregulating Hox genes, which are vital to blood cell development. Patients harboring fusion of the MLL gene suffer from aggressive leukemias and respond poorly to available therapies. All of the oncogenic fusion proteins have a preserved N-terminal fragment of MLL that has been identified to interact with menin. It has been recently discovered that association with menin is critical to the leukemogenic activity of the MLL fusion oncoproteins. Selective targeting of the menin-MLL interaction could provide an attractive therapeutic approach to develop novel drugs for MLL-related leukemias. Small molecules blocking the menin-MLL interaction should reverse the oncogenic potential of MLL fusion proteins.
# We have developed and optimized a fluorescence polarization-based assay for the identification of Menin-MLL inhibitors. The assay was run employing two different MLL-derived peptides. The present assay uses a 12 amino acid peptide labeled with fluorescein at its N-terminus. This peptide consists of the menin high affinity binding motif from MLL and is potently bound by menin. Another peptide with a mutated sequence, labeled with Texas Red, was used in parallel as a less stringent screen for inhibitors.
# The present assay uses an alternate technology to confirm hits from the primary screen - homogeneous time resolved fluorescence (HTRF).
# The Menin protein, the MLL-wild type (w.t.) derived peptide (N-terminal 12 amino acids), the MLL-derived peptide labeled with Texas Red and the MLL-w.t. peptide labeled with Fluorescein were kindly supplied by laboratory of Dr. Jolanta Grembecka, University of Virginia. All protein and peptide solutions were stored in single use aliquots at -80C. The Eu3+ Cyrptate-conjugated mouse monoclonal antibody anti-6 Histidine (Eu3+-AB) and the Streptavidin-XL665 conjugate (XL665) were purchased from Cisbio International (Bedford, MA). All antibody and XL665 conjugate solution stocks were stored in single use aliquots at -20C. The Buffer components for all assays were purchased from Sigma-Aldrich (St. Louis, MO) and Invitrogen (Carlsbad, CA).
# 1. HTRF reaction buffer: 50 mM Tris-HCl pH 7.5, 50 mM NaCl, 1mM DTT.
# Before use, 0.05% BSA is added.
# 2. His6-Menin protein, MLL-w.t. labeled with biotin.
# Stored in singe use aliquots at -80C.
# 3. MLL-w.t. unlabeled peptide as positive control: 10 uM final in HTRF buffer.
# 1. Prepare His6-Menin at 200 nM, MLL-w.t.-biotin at 80 nM in HTRF buffer.
# 2. Prepare His6-Menin at 200 nM, MLL-w.t.-biotin at 80 nM and 10 uM MLL-w.t. unlabeled mixture in HTRF buffer.
# 3. Dispense 10 ul per well of reagent in step 1 in columns 2, 4-24 in a black 384 well plate, dispense 10 ul per well of reagents from steps 2 in column 1. Incubate plate at ambient for 15 minutes.
# 4. Transfer 1 uL per well of compound to plate and incubate at ambient for 1 hr.
# 5. Dispense 10uL of the donor (6His-Cryptate, 3.5 nM final conc.) and acceptor (SA_XL, 10nM final conc.) complex in the HTRF buffer with 0.01% BSA. Incubate for 1h.
# % is set by controls: 0 for no effect and ±100 for the full control effect; potency is the fitted concentration of half-maximal effect.
SMILES,"activity change, negative = inhibition",Potency
COc1ccc(/C=C(\C#N)C(=O)NCc2ccccc2)cc1,-1.59% (inactive),
O=C1C(SCCO)=C(SCCO)C(=O)c2ccccc21,,39.8 µM (active)
CN(CCOc1ccc(Cl)cc1)CC(O)c1ccccc1 (stereo not given),-2.63% [at 383 µM] (inactive),
N#Cc1ccc(Cl)cc1NC(=O)CNCc1cccs1,5.39% (inactive),
O=C(/C=C/c1ccccc1)NC(NC(=S)Nc1cc(Cl)ccc1Cl)C(Cl)(Cl)Cl (stereo not given),-16.1% [at 383 µM] (inactive),
Cn1c(=O)[nH]c(=O)c2c1nc(Br)n2CCSc1nc2ccccc2o1,-2.42% [at 383 µM] (inactive),
Cc1cc2cc(C(c3nnnn3CC3CCCO3)N3CCCc4ccccc43)c(=O)[nH]c2cc1C (stereo not given),-8.66% (inactive),
c1ccc2c(c1)NCC1CCCN21 (stereo not given),-0.883% (inactive),
COc1ccc(NC(=O)N2CC[C@@]3(CCCN(C(=O)c4csnn4)C3)C2)cc1,-2.47% (inactive),
O=C(CSc1ccc(Cl)cc1)Nc1ccc(NC(=O)c2ccco2)cc1,-28.2% (inactive),
O=C(N/N=C/c1cn(-c2ccccc2)nc1-c1cc2ccccc2o1)c1ccccc1Br,-16.3% (inactive),
O=C(CCn1nc(-c2ccccc2)ccc1=O)N1CCN(c2ccccn2)CC1,4.1% (inactive),
COc1ccc(CN2CCN(C(C)C(=O)N(C)Cc3cccc(F)c3)CC2)cc1OC (stereo not given),-4.13% (inactive),
Cc1cc2c(N)cccc2nn1,16.7% (inactive),
COc1ccc2[nH]c3c(C)c4ccncc4c(C)c3c2c1,,89.1 µM (active)
COc1ccc(-c2cc(-c3ccc(C)cc3)n[nH]2)c(O)c1,-10.7% [at 383 µM] (inactive),
CC(=O)c1cccc(OCC(O)CNCC2COc3ccccc3O2)c1 (stereo not given),6.05% (inactive),
O=C1CCNc2c(Cl)cc(Cl)cc21,4.84% (inactive),
O=C(Nc1cc(Br)ccc1O)c1cc(-c2ccc3c(c2)OCO3)on1,-2.75% [at 383 µM] (inactive),
Clc1ccc(-c2nnc(-c3ccccc3)nc2-c2c[nH]c3ccccc23)cc1,-19.6% (inactive),

SMILES,"activity change, negative = inhibition",Potency
O=C(Nc1nnc(-c2ccccc2SCc2ccccc2)s1)Nc1ccccc1F,-20.5% (inactive),
N=C1c2ccccc2CN1c1ccc(N2CCOCC2)c(S(=O)(=O)Nc2ccc(Cl)cc2)c1,,79.4 µM (active)
CCCOc1ccc(C(=O)N2CCN(Cc3ccc4c(c3)OCO4)CC2)cc1,1.23% (inactive),
CCOc1ccc(NC(=O)c2cccc(OC(=S)N3CCC(C)CC3)c2)cc1,-5.98% (inactive),
Cc1ccc2nc(-c3ccc(NC(=O)COC(=O)c4ccc(Br)o4)cc3)sc2c1,-21.7% (inactive),
CCN(CC)c1nc(-c2ccc(C(=O)NN)cc2)nc(-c2ccc(C(=O)NN)cc2)n1,-7.98% [at 383 µM] (inactive),
CCNc1ccccc1CP(=O)(c1ccccc1)c1ccccc1O (stereo not given),,89.1 µM (active)
CNC[C@H](CC1CCCCC1)NC[C@H](Cc1ccccc1)NCCC12CC3CC(CC(C3)C1)C2,,251 µM (active)
Cc1sc2ncnc(NC3CCN(Cc4ccccc4)CC3)c2c1C,,126 µM (active)
Cc1cnc(NC(=O)C2C(=O)c3ccccc3S(=O)(=O)N2C)s1 (stereo not given),-8.7% [at 383 µM] (inactive),
O=C(Cn1c(=O)c2c3c(sc2n(Cc2ccccc2)c1=O)CCCC3)NCCO,2.77% [at 383 µM] (inactive),
Oc1ccc2ccccc2c1N=Nc1nccs1,12.6% (inactive),
O=C(NNCS(=O)(=O)O)c1ccncc1,-1.81% (inactive),
CCOC(=O)N1CCN(CCC(=O)c2ccc(Br)cc2)CC1,3.93% (inactive),
Cc1cccc(NC(=S)NC(NC(=O)OCc2ccccc2)C(Cl)(Cl)Cl)c1 (stereo not given),-17.5% [at 383 µM] (inactive),
CCCc1cc(=O)oc2c3c(c(Cl)cc12)OCN(CCCO)C3,-14.5% [at 383 µM] (inactive),
N=c1oc2ccccc2cc1-c1nc(-c2ccc(Cl)cc2)cs1,-5.52% (inactive),
COc1ccc(OC)c(C2C3=C(N=c4s/c(=C\c5cccc(O)c5)c(=O)n42)c2ccccc2CC3)c1 (stereo not given),-16.6% (inactive),
CC1CN(c2c3c(nc4ncnn24)CCCC3)CC(C)O1 (stereo not given),-3.06% (inactive),
CN(C)c1ccc(N=Nc2ccc(C(=O)O)cc2)cc1,4.67% (inactive),
